Source: PubChem BioAssay (EPA / NIEHS)
The source made the active and inactive calls. Rule for the calls: active = hit-call score of the fitted dose curve at least 0.9, where 1 is the maximum; inactive = score below 0.9.

Read-out: Cytochrome P450 2C19 (Homo sapiens) (UniProt P33261)
Assay: LTEA_HepaRG_CYP2C19: Life Technologies and Expression Analysis (LTEA) Assay for CYP2C19 using HepaRG (AID 2283482)
Settings: mRNA level, 48 h; actives raise or lower the signal
Procedure, shortened: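 Differentiated human HepaRG cells were exposed for 48 h in serum-free induction medium to 8 concentrations (top 100 uM, half-log steps, 0.5% DMSO). CYP2C19 mRNA was measured by qRT-PCR, normalized to ACTB/GAPDH/POLR2A, and fitted bidirectionally against DMSO.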

Cytochrome P450 2C19 (Homo sapiens), sequence (P33261 whole entry, looked up): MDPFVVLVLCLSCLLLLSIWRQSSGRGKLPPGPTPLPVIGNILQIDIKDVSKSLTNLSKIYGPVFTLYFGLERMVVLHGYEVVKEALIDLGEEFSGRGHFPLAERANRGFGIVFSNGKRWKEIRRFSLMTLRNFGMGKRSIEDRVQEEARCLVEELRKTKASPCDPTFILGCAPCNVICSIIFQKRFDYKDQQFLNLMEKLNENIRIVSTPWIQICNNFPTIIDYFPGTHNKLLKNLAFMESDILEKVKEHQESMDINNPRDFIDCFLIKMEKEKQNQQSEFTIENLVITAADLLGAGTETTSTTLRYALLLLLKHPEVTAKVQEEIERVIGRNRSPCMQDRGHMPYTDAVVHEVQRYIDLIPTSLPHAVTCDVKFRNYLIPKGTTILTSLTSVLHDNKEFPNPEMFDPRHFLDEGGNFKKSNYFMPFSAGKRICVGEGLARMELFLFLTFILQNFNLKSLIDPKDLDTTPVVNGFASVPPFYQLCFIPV

SMILES | outcome | AC50
O=C(O)c1ccc2c(c1)nc(C(=O)NC1CCN(C3CC3)CC1)n2Cc1cc(-c2ccc(Cl)s2)on1 | inactive | –
O=S1(=O)CCCO1 | inactive | –
Cn1c(=O)c2[nH]cnc2n(C)c1=O | inactive | –
CC(C)c1nnc2ccc(-c3ocnc3-c3cc(F)ccc3F)cn12 | – | 91.6 µM (active)
CCCCCOC(C)=O | inactive | –
NC(N)=O | inactive | –
OCC(CO)(CO)CO | inactive | –
CC[C@H](C)C(=O)O[C@H]1C[C@H](O)C=C2C=C[C@H](C)[C@H](CC[C@@H](O)C[C@@H](O)CC(=O)O)[C@H]21 | inactive | –
c1ccc2ncccc2c1 | inactive | –
O=C(NO)C1(NS(=O)(=O)c2ccc(Oc3ccc(F)cc3)cc2)CCOCC1 | – | 12.8 µM (active)
CCCc1ccccc1 | inactive | –
CC(C)CC(C)O (centres undefined) | inactive | –
CCCCC(CC)C(=O)OCCOCCOCCOC(=O)C(CC)CCCC (centres undefined) | inactive | –
CCCCCCCCCCCCCCCCOS(=O)(=O)O | – | 43.1 µM (active)
C[C@@H](Oc1ccc(CNC(=O)c2cccnc2Oc2ccc3c(c2)OCO3)c(F)c1)C(=O)O | inactive | –
Cn1cc[nH]c1=S | inactive | –
CCCCCCCC/C=C\CCCCCCCC(=O)OC[C@@H](O)[C@H]1OC[C@H](O)[C@H]1O | inactive | –
c1ccc2c(c1)-c1cccc3c1c-2cc1ccccc13 | – | 17.2 µM (active)
Cc1nccn1-c1ccc(Sc2cccc(C3(C(N)=O)CCOCC3)c2)cc1 | – | 10.7 µM (active)
OC[C@H]1O[C@@](CO)(O[C@H]2O[C@H](CO)[C@@H](O)[C@H](O)[C@H]2O)[C@@H](O)[C@@H]1O | inactive | –
OCCOCCOCCO | inactive | –
CCCOc1ccc(S(=O)(=O)N2CCN(CC)CC2)cc1-c1nc2c(CC)n(Cc3ccccn3)nc2c(=O)[nH]1 | – | 18.2 µM (active)
Cc1nc(-c2ccccn2)ncc1C(=O)Nn1cc(C)c2cc(F)ccc21 | – | 1.02 µM (active)
NC(=O)N(O)[C@@H]1COc2cc(OCc3ccccc3)ccc21 | inactive | –
CNC(C)=O | inactive | –
O=C(O)c1cccc(C[C@@H]2COc3ccc(OCc4nc5cc(F)ccc5s4)cc3[C@@H]2O)c1 | – | 83.9 µM (active)
CCCC(CCC)C(=O)O | inactive | –
COc1cc(C(C)C)c2c(c1)S(=O)(=O)N(COc1cc(=O)n3cccc(OCCN4CCCCC4)c3n1)C2=O | – | 19.3 µM (active)
CCCCN1C(=O)[C@@H]([C@H](O)C2CCCCC2)NC(=O)C12CCN(Cc1ccc(Oc3ccc(C(=O)O)cc3)cc1)CC2 | – | 2.02 µM (active)
